CHO-K1 Ca PAM – nonselective activator or artifact in parental CHO-K1 calcium assay | 360,000 compounds, 0.02% hits | activation, % at 3 µM | AID 602247 | ATP EC20, Fluo-8 calcium fluorescence; 0% at ATP EC20, 100% at ATP max;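 active = activation above the run cutoff, the mean activation of all test compounds plus 3 SD, cut at about 40% in these data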;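 note: peak over basal fluorescence ratio in a 140 s read after ATP addition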
M1 ag parental – M1 agonist counterscreen hit in parental CHO-K1 cells; activation, % at 3 µM; 360,000 compounds, 0.48% hits; Fluo-8 calcium fluorescence; scaled to maximal ATP response, vehicle zero; in the data active = activation above about 15%;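 note: untransfected CHO-K1 host cells lacking M1 receptor as counterscreen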
CHO-K1 Ca antag – M1 antagonist counterscreen hit in parental CHO-K1 cells; ATP-induced calcium, Fluo-8 fluorescence; inhibition, % at 3 µM; 360,000 compounds, 0.6% hits; AID 602250;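 active = inhibition above a per-plate cutoff, the plate's mean sample inhibition plus 3 SD, cut at about 24% in these data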;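 note: 0% = DMSO plus EC80 ATP and 100% = DMSO alone without ATP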
CHRM1 antagonist – blocks human M1 muscarinic receptor. P11229. CHO-K1 hM1, Fluo-8 calcium fluorescence, ACh EC80 antagonist. inhibition, % at 3 µM. 360,000 compounds, 1.3% hits. AID 588852;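 active = percent inhibition above its own plate's cutoff, namely the mean of that plate's compound wells plus 3 SD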;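 note: peak over basal fluorescence ratio during 140 s after agonist addition; 0% = ACh EC80 plus DMSO and 100% = DMSO alone without agonist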
Target sequence (P11229 whole entry, looked up): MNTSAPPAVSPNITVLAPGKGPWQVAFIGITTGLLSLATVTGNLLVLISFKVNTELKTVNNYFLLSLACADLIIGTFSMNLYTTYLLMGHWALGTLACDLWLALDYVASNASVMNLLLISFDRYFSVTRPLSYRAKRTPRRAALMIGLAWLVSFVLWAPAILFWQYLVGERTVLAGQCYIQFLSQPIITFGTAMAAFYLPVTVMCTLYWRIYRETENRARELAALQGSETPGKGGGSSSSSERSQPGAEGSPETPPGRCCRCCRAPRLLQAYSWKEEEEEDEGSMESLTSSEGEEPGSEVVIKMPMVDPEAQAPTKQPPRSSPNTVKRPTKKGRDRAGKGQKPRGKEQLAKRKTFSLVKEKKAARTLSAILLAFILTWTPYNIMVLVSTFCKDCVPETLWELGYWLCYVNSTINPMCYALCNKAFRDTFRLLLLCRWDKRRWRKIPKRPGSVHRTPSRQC
M1 ag – activates human CHRM1 receptor | 360,000 compounds, 0.33% hits | activation, % at 3 µM | CHO-K1 hM1, Fluo-8 calcium fluorescence, agonist mode; 0% DMSO, 100% acetylcholine EC100;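 active = activation above the run's mean compound activation plus 3 SD, cut at about 16% in these data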;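 note: peak over basal fluorescence ratio within a 140 s kinetic read after compound addition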
CHRM1 PAM – human CHRM1 positive allosteric modulation; P11229; CHO-K1 hM1, Fluo-8 calcium fluorescence, ACh EC20; 0% = ACh EC20, 100% = maximal ACh; activation, % at 3 µM; 360,000 compounds, 0.088% hits; in the data active = activation above about 19%, passing the limit was not always enough
Active calls of the source: *. Compounds with a hit are over-represented: about 2.4% of the library has one in this group of screens.

SMILES	CHO-K1 Ca PAM	M1 ag parental	CHO-K1 Ca antag	CHRM1 antagonist	M1 ag	CHRM1 PAM
CC(=O)Nc1c(NC(C)C)c2ccccc2oc1=O	14	3	-18	-10	1	14
Cc1cc(/C=N/n2cnnc2)c(C)n1-c1ccc(OCc2ccccc2F)cc1	-9	8	18	45*	-9	-27
CCCCOc1ccc(S(=O)(=O)N2CCN(c3ccc(N4CCN(CC)CC4)nn3)CC2)cc1	5	2	-8	-7	-5	-5
O=C(NCc1ccncc1)C(=O)NCC1OCCCN1S(=O)(=O)c1cc(F)ccc1F (configuration not stated)	-18	0	5	6	-4	-2
COc1cccc(CC2(CO)CCN(CC3=CC[C@H]4C[C@@H]3C4(C)C)CC2)c1	12	15	-7	36*	-6	-24
COc1ccc(NC(=O)c2c(F)c(F)c(F)c(F)c2F)cc1Cl	-6	2	32*	6	-3	-8
CCOc1ccccc1-n1c(SC(C)C(=O)NCC2CCCO2)nc2ccccc2c1=O (configuration not stated)	-15	0	-1	-5	30*	2
COc1ccccc1Cn1c(C)c(C(=O)NCc2ccc(C#N)cc2)sc1=O	19	28*	-4	32*	16*	-33
CC(C)N1CCC(C)(C(=O)Nc2cc(-c3ccccc3)nn2C)C1 (configuration not stated)	8	0	-5	-19	-4	9
CCCCCCCCC[n+]1cccc2c3ccccc3ccc21	2	3	20	95*	-1	-22
COc1ccc(CNC(=O)C2CCCN2CCc2ccccc2)cc1OC (configuration not stated)	11	17*	-20	-9	-11	11
NC(=O)COC(=O)C1c2ccccc2Oc2ccccc21	-9	2	-17	-1	-5	4
COc1cc(/C=C2\SC(=S)N(NC(=O)c3cccc(O)c3)C2=O)ccc1O	-34	14	13	23	16*	-6
O=C1CC(O)(C(F)(F)F)Oc2c1ccc1ccccc21 (configuration not stated)	3	28*	-1	3	6	-6
Cc1ccc(CNC(=O)CN(C(=O)N2CCN(C)CC2)S(=O)(=O)c2ccc(C)cc2)cc1	7	1	-6	-4	-3	6
COc1ccc(C(=O)N(C)CCCC2CCCC2)cc1OC1CCN(C(C)C)CC1	4	3	-9	30*	-6	-18
Cc1ccc(NC(=O)/C(=C\c2ccc([N+](=O)[O-])cc2)NC(=O)c2ccccc2)cc1	6	0	0	0	-3	2
CCc1ccc(NC(=S)Nc2ccc3[nH]c(=O)[nH]c3c2)cc1	7	0	-4	-4	-2	10
Cc1c(N2C(=O)/C(=C/c3ccccc3)SC2=S)c(=O)n(-c2ccccc2)n1C	8	1	4	13	-5	-22
Cc1cccc(OCC(=O)Nc2ccc3oc(=O)ccc3c2)c1	-10	19*	3	3	8	1
CC(C)(C)C(=O)/C=c1\s/c(=C\c2ccc(-c3ccc([N+](=O)[O-])cc3)o2)c(=O)n1CC(=O)NC(N)=O	-10	16*	26*	39*	23*	-9
Cc1ccc(S(=O)(=O)NC(=O)C2(C)CCN2C(=O)Cc2ccc(-c3ccccc3)cc2)cc1 (configuration not stated)	18	0	-3	-1	-2	-1
O=C(O)Cn1nnnc1SCC(=O)Nc1ccc(F)cc1F	-9	0	14	-1	-1	-5
Cc1ccc(OCC(=O)c2cc(C)n(CC(F)(F)F)c2C)c([N+](=O)[O-])n1	-2	3	-7	-4	1	8
O=C(COc1ccc2ccccc2c1)Nc1ccc(Cc2ccncc2)cc1	-3	11	25*	43*	0	-20
SMILES	CHO-K1 Ca PAM	M1 ag parental	CHO-K1 Ca antag	CHRM1 antagonist	M1 ag	CHRM1 PAM
CC1=C(C)/C(=N\OS(=O)(=O)c2ccccc2)C=CC1=O	-3	9	37*	21*	8	-9
CC1CCCN(CCCCOc2cccc(Br)c2)C1 (configuration not stated)	9	1	7	33*	-7	-25
CCCS(=O)(=O)NC(=O)C1(C)CCCN(C(=O)c2c(-c3ccccc3)noc2C)C1 (configuration not stated)	-6	0	-6	-10	-2	-1
CC[C@H](C)[C@H]1CNC(=S)N1CC1CCN(CCCCc2ccccc2)CC1	1	1	-5	71*	-11	-31
Cc1ccccc1-c1nnc(SCC(=O)NCC2CCCO2)o1 (configuration not stated)	20	0	-14	-13	-1	8
CC1CCN(CC(C)OC(=O)c2ccc3c(c2)OCCO3)CC1 (configuration not stated)	12	0	-1	67*	-14	-32
COc1c(O)cc2c(c1O)C1OC(CO)C(O)C(O)C1OC2=O (configuration not stated)	-13	0	28*	-2	48*	-20
COc1ccccc1-c1csc(C(NC(C)=O)c2ccc(F)c(F)c2)n1 (configuration not stated)	5	0	5	-14	-4	6
Clc1ccccc1OCc1nnc(-c2ccccc2Br)o1	-4	0	9	-23	-4	1
COc1ccccc1C(=O)NNC(=O)CN(C)S(=O)(=O)c1ccc(Cl)cc1	20	2	-4	-16	-2	9
CC(C)CN1CCN(Cc2ccc3ncccc3c2)CC1CCO (configuration not stated)	15	0	0	-12	-8	5
CCOC(=O)C1CCCN(C(=O)c2ccc(Cl)cc2)C1 (configuration not stated)	10	0	-20	2	-8	3
O=C(CSc1ncccn1)N(Cc1cccnc1)C(CCc1ccccc1)c1nc2ccccc2[nH]1 (configuration not stated)	7	2	-20	-11	-7	-8
CN(C)c1ccc(C(=O)Nc2cccc(S(=O)(=O)N3CCCC3)c2)cc1	14	0	4	46*	-7	-25
COCCCNc1ccn2nc(-c3cccc(OCc4ccccc4)c3)cc2n1	-4	2	9	27*	-1	-11
COc1cc2c3nc4n(c(=O)c3n(CC(=O)NCC3CCCO3)c2cc1OC)CCS4 (configuration not stated)	8	0	-4	-15	-4	6
CCOC(=O)N1CCN(c2nc(-c3ccco3)cc(C(F)(F)F)n2)CC1	-7	0	9	-1	-3	4
CCN(c1cccc(C)c1)S(=O)(=O)c1ccc2c3c(cccc13)C(=O)N2	-8	1	28*	6	-3	0
O=[N+]([O-])/C(C(Cl)=C(Cl)Cl)=C1\Nc2ccccc2O1	8	1	-9	-2	-1	2

Source: PubChem (The Scripps Research Institute Molecular Screening Center)
